This is a sample that favours compounds with a hit; in the whole collection about 9.2% have one here.
HTT cytoprotect: qHTS Multiplex Assay to Identify Dual Action Probes in a Cell Model of Huntington: Cytoprotection (ATP); PC12 HTT-Q103 induced, cytoprotection, ATP luminescence, 40 h; Potency, µM (titrated, usually from 56.4 µM), for inactives: cytoprotection (ATP increase), most hits filed as activators; 230,000 tested, 0.14% active; AID 1471, 2008; active means well fitted curve in the direction sought with a large enough effect; inconclusive means small, poorly fitted or top-dose-only effect, or another doubt; inactive means no such curve, though single readings can be large; an effect the other way counts as inactive or inconclusive; further: % of control where 0% means no effect; nearly all actives have a fitted effect of over 45% in size
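PC12 cells stably carrying ecdysone-inducible Htt exon 1 (Q103)–GFP were induced with 100 nM tebufenozide (final) alongside library compounds in a dose series. Cytoprotection was scored as retained ATP by ATPlite luminescence.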
HPGD block: qHTS Assay for Inhibitors of HPGD (15-Hydroxyprostaglandin Dehydrogenase); 150,000 tested, 4.3% active; purified HPGD, NADH fluorescence kinetic, PGE2 substrate; 15-hydroxyprostaglandin dehydrogenase [NAD(+)] (Homo sapiens), P15428; Potency, µM, for inactives: at the top dose activity change, negative = inhibition, actives largely listed as inhibitors; AID 894, 2007; further: on the % scale 0 is the no-effect control and ±100 the full control effect
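NADH formation kinetics: reaction with 30 uM PGE2 and 1 mM NAD+ (final), 20 nM enzyme, Tris-HCl pH 8 with Tween 20, after 15 min compound preincubation at room temperature. Fluorescence change, last versus first of five reads.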
HTT aggregate: qHTS Multiplex Assay to Identify Dual Action Probes in a Cell Model of Huntington: Aggregate Formation (GFP) | AID 1688, 2009 | Potency, µM (top dose mostly 46.1 µM), inactives show at the highest dose activity change, negative = inhibition, usual class: inhibitors | PC12 HttQ103-GFP aggregates, Acumen cytometry, 40 h | 220,000 tested, 1.1% active; active means well fitted curve in the direction sought with a large enough effect; inconclusive means small, poorly fitted or top-dose-only effect, or another doubt; inactive means no such curve, though single readings can be large; an effect the other way counts as inactive or inconclusive; further: on the % scale 0 is the no-effect control and ±100 the full control effect; nearly all actives have a fitted effect of over 60% in size
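Read-out: GFP aggregate count by laser scanning cytometer (488 nm excitation, 500-530 nm emission, 1–25 µm objects >6 SD above background). Cells: PC12, inducible HTTex1-Q103-GFP, 100 nM tebufenozide; compounds titrated.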
LMNA splice mod: qHTS Assay for Modulators of Lamin A Splicing; AID 1487, 2009; HeLa LMNA splicing GFP/RFP minigene ratio, 48 h; 200,000 tested, 0.01% active; Potency, µM (top dose mostly 46.1 µM), for inactives: top-dose ratio change, negative = inhibition, most hits filed as inhibitors; active means well fitted inhibition curve with a large enough effect in the signal ratio, with a control signal flat, not every such curve was filed as active; inconclusive means small, poorly fitted or top-dose-only effect, or effect the other way, or a change in a side signal; the % refers to the signal ratio; further: on the % scale 0 is the no-effect control and ±100 the full control effect
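S3 HeLa stable clones carrying a lamin A-EGFP splicing minigene plus DsRed2 were seeded at 600 cells/well in Opti-MEM with 2% FBS, pin-dosed and incubated 48 h at 37°C. Acumen cytometry (488 nm) gave the GFP/RFP total-intensity ratio.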
KDM4E inh: qHTS Assay for Inhibitors of Human Jumonji Domain Containing 2E (JMJD2E). AID 2147, 2009. Lysine-specific demethylase 4E (Homo sapiens), B2RXH2. Potency, µM (top dose mostly 57.1 µM), for inactives: at the top dose activity change, negative = inhibition, actives largely listed as inhibitors. JMJD2E catalytic domain, FDH-coupled NADH fluorescence (FDH is formaldehyde dehydrogenase). 230,000 tested, 1.6% active;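 further: 0% = wells with enzyme and -100% = buffer wells without enzyme; nearly all actives have a fitted effect of over 50% in size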
ALDH1A1 block: qHTS Assay for Inhibitors of Aldehyde Dehydrogenase 1 (ALDH1A1); Aldehyde dehydrogenase 1A1 (Homo sapiens), P00352; Purified ALDH1A1, NADH fluorescence, propionaldehyde substrate; Potency, µM (series often up to 75.3 µM), for the others: at the top dose activity, negative = inhibition, usual class: inhibitors; 220,000 tested, 7.3% active;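 further: plate controls were no enzyme wells and a reference inhibitor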
Target sequence (P00352 whole entry, looked up): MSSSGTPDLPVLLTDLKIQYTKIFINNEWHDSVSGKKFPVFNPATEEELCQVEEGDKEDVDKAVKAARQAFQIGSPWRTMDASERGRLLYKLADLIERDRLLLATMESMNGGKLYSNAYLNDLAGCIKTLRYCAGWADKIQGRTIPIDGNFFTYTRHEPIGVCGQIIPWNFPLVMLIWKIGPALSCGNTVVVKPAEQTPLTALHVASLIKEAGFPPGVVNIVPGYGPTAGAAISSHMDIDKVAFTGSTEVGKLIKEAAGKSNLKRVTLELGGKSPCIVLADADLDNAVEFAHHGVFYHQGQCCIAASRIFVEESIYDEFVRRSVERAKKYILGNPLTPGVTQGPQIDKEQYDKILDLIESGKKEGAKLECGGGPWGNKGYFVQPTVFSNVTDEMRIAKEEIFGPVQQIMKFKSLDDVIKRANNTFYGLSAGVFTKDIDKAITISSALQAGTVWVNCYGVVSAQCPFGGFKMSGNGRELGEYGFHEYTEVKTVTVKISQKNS
* hit, by the source's call; ? = inconclusive; . = not tested or not shown; [ ] = another dose, or the depositor's remark. Unless noted, the call rests on the fitted dose curve; in most records, active means well fitted inhibition curve with a large enough effect (not every such curve was filed as active); inconclusive means small, poorly fitted or top-dose-only effect, or another doubt; inactive means no such curve, though single readings can be large or run the other way. Potency means the concentration at half of the fitted maximal effect.

SMILES	HTT cytoprotect	HPGD block	HTT aggregate	LMNA splice mod	KDM4E inh	ALDH1A1 block
CCN(CCNC(=O)C1CCN(Cc2nc(-c3cccc(Cl)c3)oc2C)CC1)c1ccccc1	-91%	-21%	10µM*	?	?	-15%
C=C(C)CNC(=S)NNC(=O)CCn1c2ccc(Cl)cc2c2cc(Cl)ccc21	-20%[1.9 µM]	-8%	-14%	?	-4%	9%
O=C(c1cc(-c2ccc(Cl)cc2)on1)N(Cc1cccc(F)c1)Cc1ccco1	.	.	.	-4%[46 µM]	.	.
N#CC1=C(SCC(=O)NC2CC2)NC(=O)C(C#N)C12CCCCC2 (stereo not drawn)	-5%	-4%	-13%	9%	2%	13µM*
NC(N)=NCCCCN=C(N)N	-24%	-10%	.	-11%	8%	-3%
CC(C)Cn1c(-c2ccc(F)cc2)n[nH]c1=S	5%[10 µM]	28µM*	9%	-15%	?	?
O=C(OCC(=O)N1CCN(C(=O)c2ccco2)CC1)c1cc(-c2ccccc2)nc2ccccc12	-43%	?	3%	-16%	?	?
O=C1ON=C(c2cccc([N+](=O)[O-])c2)/C1=C/c1ccc(O)cc1	-44%	.	8%	-8%[9.22 µM]	0%	10µM*
O=C(CCc1ccccc1)NNC(=O)c1ccccn1	-80%	.	13µM*	.	?	1%
Cc1ccccc1-c1nnnn1C1CCS(=O)(=O)C1 (stereo not drawn)	1%[10 µM]	.	31%	5%[46 µM]	2%	1%
CS(=O)(=O)N(CC(=O)NCCSCc1ccco1)c1ccc2c(c1)OCO2	8%[10 µM]	.	-3%[9.22 µM]	28%[46 µM]	7%	?
CC(O)C(NC=C1C(=O)OC(C)(C)OC1=O)C(=O)O (stereo not drawn)	-24%	.	8%	.	6%	0%
COc1ccc2[nH]cc(CCNc3ncncc3-c3cccc(C#N)c3)c2c1	?	.	.	-16%	.	-2%
Cc1ccccc1S(=O)(=O)Cc1ccc(C(=O)NC(C)c2ccc3c(c2)OCCO3)o1 (stereo not drawn)	-20%	-20%	-13%	-7%	-4%	14µM*
O=C1C2C3CCCC3=C3CCCC3C2C(=O)N1c1ccccc1 (stereo not drawn)	14%	-8%	0%	-5%	-8%	25µM*
CC(C)Cn1cnc2c(c1=O)c1nc3ccccc3nc1n2Cc1ccc2c(c1)OCO2	-19%	-18%	-1%	5%	-2%	0.79µM*
CC(=O)NCCNc1nc(-c2cccc(NS(C)(=O)=O)c2)nc2ccccc12	-13%	.	.	4%	.	3%
O=[N+]([O-])c1cccnc1N1CCN(c2ccc(F)cc2)CC1	7%[10 µM]	.	-13%	-1%[46 µM]	-1%	-12%
O=C1C2CC=C(Cl)CC2C(=O)N1CCCCCCN1C(=O)C2CC=C(Cl)CC2C1=O (stereo not drawn)	-11%	16µM*	-4%	-10%	-11%	22µM*
c1cncc(-c2nc(-n3ccnc3)c3ccccc3n2)c1	?	.	.	?	.	6%
COc1ccccc1NS(=O)(=O)c1cc(NC(=O)c2cc[n+]([O-])cc2)ccc1N1CCCC1	-24%	.	3%	-10%[46 µM]	?	7.9µM*
CCN1C(=O)c2cccc3c(NC(=O)c4ccc(S(=O)(=O)N5CCOCC5)cc4)ccc1c23	-21%[10 µM]	-13%	32%	?	3%	2µM*
Cc1ccc(S(=O)(=O)N/N=C/c2cc([N+](=O)[O-])ccc2O)cc1[N+](=O)[O-]	10%[10 µM]	.	13%	?	-13%	13µM*
c1ccc([C@@H]2CN3CCSC3=N2)cc1	?	3%	.	-9%	2%[25.5 µM]	3%[20.9 µM]
CC1=C/C(=N\OS(=O)(=O)c2ccccc2)C(C(C)C)=CC1=O	39%[0.074 µM]	-14%	37%[0.0738 µM]	?	4µM*	?
COc1cc(C(C(=O)NCc2ccccc2)N(Cc2ccco2)C(=O)c2cnccn2)cc(OC)c1OC (stereo not drawn)	-30%	.	-21%	.	-2%	10%
Cc1sc(NC(=O)c2cc(-c3ccc(Cl)cc3)nc3ccccc23)c(C(N)=O)c1C	-54%	13µM*	25%	?	-7%	25µM*
CN1CCN(C(=O)c2ccc3c(=O)n(Cc4ccco4)c(=S)[nH]c3c2)CC1	-17%	-13%	14%[9.22 µM]	8%	-2%	?

High-throughput results (PubChem BioAssay)
